A short description of assay [1]: ATG_E_Box_CIS: Attagene CIS-FACTORIAL HepG2 Assay for human Enhancer Box (E-box) (AID 2282936). The note with it: HepG2 E-box cis-reporter transcription, actives raise or lower the signal. The gist of the method: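 Multiplexed CIS reporter system in transiently transfected HepG2 cells measures native transcription factor activity. Reporter RNA after 24 h exposure is profiled by RT-PCR-capillary electrophoresis.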

The nature of assay [2]: ATG_M_61_CIS: Attagene CIS-FACTORIAL HepG2 Assay for M61 Transcription Factor (Internal Marker) (AID 2282937). The note with it: HepG2 Attagene CIS-FACTORIAL M61 internal marker reporter; actives raise or lower the signal. The gist of the method: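 Multiplexed reporter mRNA assay, HepG2 human hepatoma cells, 24 h treatment. Signal: FAM-labelled, HpaI-digested RT-PCR fragments by CE. Fit: bidirectional, baseline DMSO.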

Assay [3] in a line: ATG_EGR_CIS: Attagene CIS-FACTORIAL HepG2 Assay for human Early Growth Response 1 (EGR1) (AID 2282938). The note with it: HepG2 Attagene CIS-FACTORIAL EGR reporter mRNA; actives raise or lower the signal. The method in brief:
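Multiplexed cis-reporter system in human hepatoma HepG2 cells, transiently transfected. Cells are dosed for 24 h; reporter transcripts are amplified, fluorescently tagged and sized by capillary electrophoresis, with DMSO as negative control.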

Assay [4] is described as follows: ATG_M_19_CIS: Attagene CIS-FACTORIAL HepG2 Assay for M19 Transcription Factor (Internal Marker) (AID 2282939). The note with it: HepG2 Attagene CIS-FACTORIAL M19 internal marker reporter; actives raise or lower the signal. The method in brief: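 HepG2 cells transiently transfected with cis-regulated multiple reporter transcription units were dosed for 24 h; reporter mRNA was quantified by RT-PCR, 6-FAM primer-extension labelling, HpaI digestion and capillary electrophoresis, with bidirectional fitting against DMSO baseline.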

The nature of assay [5]: ATG_ERE_CIS: Attagene CIS-FACTORIAL HepG2 Assay for Estrogen Response Element (ERE) (AID 2282940). The note with it: HepG2 ERE cis-reporter, Attagene RNA transcript; actives raise or lower the signal. The method in brief: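 HepG2 cells transiently transfected with cis-promoter-driven multiplexed reporter transcription units report endogenous TF activity. After 24 h compound exposure, reporter mRNA is quantified by RT-PCR with capillary electrophoresis fluorescence; bidirectional fitting versus DMSO baseline.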

The nature of assay [6]: ATG_Ets_CIS: Attagene CIS-FACTORIAL HepG2 Assay for human Erythroblast Transformation Specific (ETS) (AID 2282941). The note with it: HepG2 ETS cis-reporter transcription, actives raise or lower the signal. The gist of the method:
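After transient cis-reporter transfection, HepG2 cells receive test chemical for 24 h. Reporter mRNA levels, measured by RT-PCR and capillary electrophoresis fluorescence, are analysed bidirectionally relative to the DMSO baseline.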

In assay [7] the target is Hepatocyte nuclear factor 3-beta (Homo sapiens) (UniProt Q9Y261). Nature of the assay: ATG_FoxA2_CIS: Attagene CIS-FACTORIAL HepG2 Assay for human Forkhead box A2 (FOXA2) (AID 2282942). The note with it: HepG2 cis-reporter transcription factor activity, 24 h; actives raise or lower the signal. The gist of the method: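 Multiplexed cis-element reporter assay in transiently transfected HepG2. Twenty-four hours post-dosing, RNA was reverse-transcribed, amplified, FAM-labelled, HpaI-digested and separated by CE. Activity gain or loss relative to DMSO.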

A short description of assay [8]: ATG_FoxO_CIS: Attagene CIS-FACTORIAL HepG2 Assay for human Forkhead box O (FoxO) (AID 2282943). The note with it: HepG2 Attagene cis-reporter, FoxO element, mRNA; actives raise or lower the signal. The method in brief:
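Values reflect reporter mRNA induction or loss in HepG2 cells 24 h post-dosing, fitted bidirectionally with DMSO as negative control and baseline. Detection used RT-PCR and fluorescence capillary electrophoresis.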

The nature of assay [9]: ATG_GATA_CIS: Attagene CIS-FACTORIAL HepG2 Assay for human GATA Binding Protein (AID 2282944). The note with it: HepG2 GATA cis-element reporter, Attagene multiplex mRNA; actives raise or lower the signal. The gist of the method: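 HepG2 cells transiently transfected with multiplexed cis-element reporter units reflecting endogenous transcription factor activity; reporter mRNA measured after 24 h dosing by RT-PCR, 6-FAM labeling, HpaI digestion and capillary electrophoresis. Bidirectional fitting versus DMSO baseline.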

Assay [10] can be described thus: ATG_GLI_CIS: Attagene CIS-FACTORIAL HepG2 Assay for human Zinc Finger Protein GLI1 (AID 2282945). The note with it: HepG2, Attagene cis-factorial reporter mRNA, GLI element; actives raise or lower the signal. The method in brief:
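HepG2 cells transiently transfected with cis-promoter multiplexed reporter units report endogenous transcription factor activity. After 24 h chemical exposure, reporter mRNA was quantified by RT-PCR, 6-FAM labelling, HpaI digestion and capillary electrophoresis, with bidirectional fitting against DMSO.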

Assay [11] is described as follows: ATG_GRE_CIS: Attagene CIS-FACTORIAL HepG2 Assay for human Glucocorticoid Response Elements (GRE) (AID 2282947). The note with it: HepG2 GRE cis-reporter, Attagene multiplex mRNA; actives raise or lower the signal. The method in brief:
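Following 24 h chemical exposure of transiently transfected HepG2 cells, total RNA was reverse-transcribed and reporter cDNA amplified, fluorescently labelled and sized by capillary electrophoresis. Signal gain or loss was fitted relative to DMSO vehicle.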

Assay [12] is described as follows: ATG_ISRE_CIS: Attagene CIS-FACTORIAL HepG2 Assay for human Interferon Regulatory Factor 1 (IRF1) binding to an Interferon-Stimulated Response Element (ISRE) (AID 2282948). The note with it: HepG2 ISRE cis-reporter (Attagene), mRNA transcription readout; actives raise or lower the signal. The method in brief:
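Quantitation relies on labelled RT-PCR fragments separated by capillary electrophoresis. Human HepG2 cells bearing cis-promoter reporter constructs were treated 24 h; DMSO served as baseline for bidirectional fitting.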

Assay [13] is described as follows: ATG_M_32_CIS: Attagene CIS-FACTORIAL HepG2 Assay for M32 Transcription Factor (Internal Marker) (AID 2282949).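 Further: background control marker of the multiplexed CIS panel rather than a real target.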 The note with it: HepG2 Attagene cis-factorial M32 reporter, mRNA; actives raise or lower the signal. The method in brief:
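HepG2 cells transiently transfected with multiplexed cis-regulated reporter units, dosed 24 h. Reporter mRNA quantified by RT-PCR, 6-FAM labelling, HpaI digestion and capillary electrophoresis; bidirectional fit vs DMSO.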

The nature of assay [14]: ATG_M_06_CIS: Attagene CIS-FACTORIAL HepG2 Assay for M06 Transcription Factor (Internal Marker) (AID 2282950). The note with it: HepG2 Attagene CIS-FACTORIAL M06 internal marker reporter; actives raise or lower the signal. The method in brief: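 HepG2 cells transiently transfected with cis-regulated multiple reporter transcription units were exposed to chemical for 24 h; reporter mRNA was quantified by RT-PCR, 6-FAM primer labelling, HpaI digestion and capillary electrophoresis, fitted bidirectionally against DMSO.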

Assay [15] addresses Hepatocyte nuclear factor 6 (Homo sapiens) (UniProt Q9UBC0). Nature of the assay: ATG_HNF6_CIS: Attagene CIS-FACTORIAL HepG2 Assay for human Hepatocyte Nuclear Factor 6 (HNF6) (AID 2282952). The note with it: HepG2 Attagene cis-factorial HNF6 reporter transcription; actives raise or lower the signal. The gist of the method: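 HepG2 cells transiently transfected with cis-element-driven multiplexed reporter units measuring endogenous transcription factor activity. After 24 h exposure, reporter mRNA quantified by RT-PCR, FAM-labelled fragments and capillary electrophoresis; bidirectional fitting versus DMSO.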

The target of assay [16] is Heat shock factor protein 1 (Homo sapiens) (UniProt Q00613). Nature of the assay: ATG_HSE_CIS: Attagene CIS-FACTORIAL HepG2 Assay for human Heat Shock Transcription Factor 1 (HSE) (AID 2282953). The note with it: HepG2 HSE cis-reporter, Attagene RNA transcription; actives raise or lower the signal. The method in brief:
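HepG2 cells transiently transfected with multiple reporter transcription units under cis-regulatory promoter control, measuring endogenous transcription factor activity. After 24 h chemical exposure, reporter mRNA quantified by RT-PCR, fluorescent labelling, HpaI digestion and capillary electrophoresis; bidirectional fit versus DMSO.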

A short description of assay [17]: ATG_MRE_CIS: Attagene CIS-FACTORIAL HepG2 Assay for human Metal Responsive Element (MRE) (AID 2282954). The note with it: HepG2 MRE cis-reporter transcription, Attagene multiplex; actives raise or lower the signal. The method in brief: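 Step one: transfect HepG2 with cis-regulated reporter units. Step two: dose 24 h. Step three: isolate RNA, RT-PCR, 6-FAM label, HpaI digest, capillary electrophoresis. Fit bidirectionally to DMSO.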

Assay [18] has as its target Paired box protein Pax-6 (Homo sapiens) (UniProt P26367). Nature of the assay: ATG_Pax6_CIS: Attagene CIS-FACTORIAL HepG2 Assay for human Paired Box 6 (PAX6) (AID 2282956). The note with it: HepG2 CIS-FACTORIAL PAX6 reporter transcription, RNA readout; actives raise or lower the signal. The gist of the method: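 After twenty-four hours of chemical exposure, transfected HepG2 cells are harvested for RNA. Cis-promoter reporter transcripts are amplified, fluorescently labelled and sized by capillary electrophoresis, with gain and loss of signal scored against DMSO.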

Assay [19] is described as follows: ATG_PBREM_CIS: Attagene CIS-FACTORIAL HepG2 Assay for human Phenobarbital-responsive Enhancer Module (PBREM) (AID 2282955). The note with it: HepG2 PBREM cis-reporter, Attagene multiplexed transcription; actives raise or lower the signal. The gist of the method: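 Multiplexed cis-reporter readout in human hepatoma HepG2 cells; PBREM-regulated transcript quantified after 24 h exposure by fluorescent RT-PCR fragment analysis. Signal changes up or down fitted relative to DMSO.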

For assay [20], the target named is Hypoxia-inducible factor 1-alpha (Homo sapiens) (UniProt Q16665). Nature of the assay: ATG_HIF1a_CIS: Attagene CIS-FACTORIAL HepG2 Assay for human Hypoxia Inducible Factor 1 (HIF1A) (AID 2282951). The note with it: HepG2 Attagene cis-factorial HIF1a reporter transcription; actives raise or lower the signal. The gist of the method: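 Cis-element reporter constructs were transiently transfected into HepG2 cells, which were treated for 24 h; reporter RNA was reverse-transcribed, amplified, labelled and resolved by capillary electrophoresis.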

Some structures have more than one record in an assay (separate samples or runs), and their calls can disagree. Calls of active or inactive are those of the source. How the source made its calls: active means hit-call score of the fitted dose curve at least 0.9, where 1 is the maximum; inactive means score below 0.9.

Data on six compounds can be found in PubChem BioAssay (EPA / NIEHS).

The AC50 is the midpoint of the concentration-response curve, whichever way the signal moves.

Hypoxia-inducible factor 1-alpha (Homo sapiens), sequence (Q16665 whole entry, looked up): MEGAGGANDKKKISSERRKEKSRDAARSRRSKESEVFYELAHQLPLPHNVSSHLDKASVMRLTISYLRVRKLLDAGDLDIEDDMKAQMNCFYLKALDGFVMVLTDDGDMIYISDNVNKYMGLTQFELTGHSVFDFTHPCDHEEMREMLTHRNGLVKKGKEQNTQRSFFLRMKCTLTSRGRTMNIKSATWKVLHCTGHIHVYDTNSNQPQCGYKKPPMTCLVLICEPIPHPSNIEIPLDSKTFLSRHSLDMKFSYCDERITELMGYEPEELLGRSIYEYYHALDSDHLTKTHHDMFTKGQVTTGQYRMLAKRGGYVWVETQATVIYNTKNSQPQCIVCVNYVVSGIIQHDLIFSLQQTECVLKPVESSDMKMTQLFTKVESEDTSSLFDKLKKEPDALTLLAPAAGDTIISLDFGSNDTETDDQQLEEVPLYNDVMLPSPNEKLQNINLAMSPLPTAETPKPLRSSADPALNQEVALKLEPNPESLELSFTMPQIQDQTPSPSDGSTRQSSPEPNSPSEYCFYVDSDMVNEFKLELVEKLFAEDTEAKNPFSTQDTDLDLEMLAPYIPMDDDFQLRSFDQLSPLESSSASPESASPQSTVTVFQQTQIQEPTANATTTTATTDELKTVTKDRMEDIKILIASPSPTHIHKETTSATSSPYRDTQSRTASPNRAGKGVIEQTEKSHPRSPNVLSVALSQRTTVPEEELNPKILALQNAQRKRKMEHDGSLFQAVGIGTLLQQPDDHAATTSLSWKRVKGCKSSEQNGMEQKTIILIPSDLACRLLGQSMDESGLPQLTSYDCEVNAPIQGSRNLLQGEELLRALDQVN
Heat shock factor protein 1 (Homo sapiens), sequence (Q00613 whole entry, looked up): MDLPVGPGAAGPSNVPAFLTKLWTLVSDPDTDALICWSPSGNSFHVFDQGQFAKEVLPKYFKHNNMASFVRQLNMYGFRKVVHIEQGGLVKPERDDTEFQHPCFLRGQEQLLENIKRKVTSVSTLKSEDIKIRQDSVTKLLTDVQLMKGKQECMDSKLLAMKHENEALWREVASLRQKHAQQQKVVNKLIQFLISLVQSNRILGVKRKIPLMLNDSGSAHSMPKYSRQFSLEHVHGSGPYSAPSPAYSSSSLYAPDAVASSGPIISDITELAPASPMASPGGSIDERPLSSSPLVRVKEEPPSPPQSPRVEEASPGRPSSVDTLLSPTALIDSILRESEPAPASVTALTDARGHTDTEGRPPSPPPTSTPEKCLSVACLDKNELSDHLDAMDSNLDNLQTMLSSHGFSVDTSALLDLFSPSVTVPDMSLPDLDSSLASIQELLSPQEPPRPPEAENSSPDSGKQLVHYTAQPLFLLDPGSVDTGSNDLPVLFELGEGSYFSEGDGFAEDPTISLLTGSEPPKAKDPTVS
Hepatocyte nuclear factor 6 (Homo sapiens), sequence (Q9UBC0 whole entry, looked up, the tested form may be a part): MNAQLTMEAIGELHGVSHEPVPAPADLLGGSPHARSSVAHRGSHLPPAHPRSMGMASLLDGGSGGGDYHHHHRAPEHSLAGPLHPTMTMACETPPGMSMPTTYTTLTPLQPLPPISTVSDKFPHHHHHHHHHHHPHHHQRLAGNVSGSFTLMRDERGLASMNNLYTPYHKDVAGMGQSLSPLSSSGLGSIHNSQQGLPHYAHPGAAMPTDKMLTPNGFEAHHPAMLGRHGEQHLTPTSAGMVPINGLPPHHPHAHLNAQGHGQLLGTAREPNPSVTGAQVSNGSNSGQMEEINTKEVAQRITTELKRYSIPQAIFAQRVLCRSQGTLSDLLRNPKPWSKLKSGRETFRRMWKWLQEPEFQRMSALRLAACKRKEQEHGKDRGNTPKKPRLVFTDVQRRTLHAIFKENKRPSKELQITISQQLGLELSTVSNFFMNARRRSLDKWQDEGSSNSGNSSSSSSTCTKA
Hepatocyte nuclear factor 3-beta (Homo sapiens), sequence (Q9Y261 whole entry, looked up): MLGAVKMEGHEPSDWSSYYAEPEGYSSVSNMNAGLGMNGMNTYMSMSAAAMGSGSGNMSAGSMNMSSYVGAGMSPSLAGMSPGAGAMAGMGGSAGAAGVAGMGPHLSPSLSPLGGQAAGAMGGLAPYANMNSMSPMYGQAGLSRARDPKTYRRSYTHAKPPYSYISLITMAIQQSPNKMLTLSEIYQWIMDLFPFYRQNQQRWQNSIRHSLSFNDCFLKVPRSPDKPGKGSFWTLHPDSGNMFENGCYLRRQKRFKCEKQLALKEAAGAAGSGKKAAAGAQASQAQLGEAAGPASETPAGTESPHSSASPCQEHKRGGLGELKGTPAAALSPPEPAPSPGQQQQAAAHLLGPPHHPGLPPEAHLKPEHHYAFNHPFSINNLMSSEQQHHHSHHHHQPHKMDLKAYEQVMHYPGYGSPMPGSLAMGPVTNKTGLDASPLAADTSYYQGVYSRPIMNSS
Paired box protein Pax-6 (Homo sapiens), sequence (P26367 whole entry, looked up): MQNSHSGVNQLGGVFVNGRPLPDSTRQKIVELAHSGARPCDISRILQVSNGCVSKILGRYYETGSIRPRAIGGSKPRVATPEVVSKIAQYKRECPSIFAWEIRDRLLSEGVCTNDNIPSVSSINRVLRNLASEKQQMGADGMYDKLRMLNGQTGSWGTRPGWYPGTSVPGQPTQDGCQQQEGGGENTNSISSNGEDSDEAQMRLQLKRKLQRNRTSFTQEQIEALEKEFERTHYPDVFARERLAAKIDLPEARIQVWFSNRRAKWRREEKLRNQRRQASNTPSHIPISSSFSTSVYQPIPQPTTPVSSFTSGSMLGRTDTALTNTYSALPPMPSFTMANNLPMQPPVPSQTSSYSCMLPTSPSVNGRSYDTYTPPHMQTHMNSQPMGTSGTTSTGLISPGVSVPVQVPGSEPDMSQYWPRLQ

Take `Cc1cccc([N+](=O)[O-])c1`: the result in [1], in assay [2], in assay [3], in [4], in [5] and in assay [6] was inactive. Further, the call in assay [7], in assay [8], in assay [9], in assay [10], in assay [11] and in assay [12] was inactive. The compound was classed as inactive in assay [13], in assay [14], in assay [15], in [16], in [17] and in assay [18].
As to `CCCCCCOC(=O)c1ccccc1C(=O)OCCCCCC`, the outcome in [1], in assay [2], in assay [3], in assay [4], in assay [6] and in assay [7] was inactive. Moreover, the call in [8], in assay [9], in assay [10], in [11], in assay [12] and in assay [13] was inactive. Moreover, the compound was called inactive in assay [14], in assay [15], in [16], in assay [17], in [19] and in assay [18]. For the same compound, the AC50 in [5] is 4.15 µM (active).
For the compound `CC(C)(O)C(=O)Nc1ccc([N+](=O)[O-])c(C(F)(F)F)c1`, the result in [1], in [2], in assay [3], in assay [4], in assay [5] and in assay [6] was inactive. For the same compound, the result in [7], in [8], in [9], in assay [10], in assay [12] and in assay [13] was inactive. Also, the compound was classed as inactive in assay [14], in assay [20], in assay [15], in [16], in assay [17] and in assay [19]. Besides, in assay [18], the call was inactive. Also, the concentration at half-maximal activity (AC50) in assay [16] is 77 µM (active); in [18] it was 48.9 µM (active).
With `CCOCCOC(C)=O`, the result in assay [1], in assay [2], in assay [3], in [4], in assay [5] and in assay [6] was inactive. For the same compound, the call in assay [7], in [8], in assay [9], in assay [10], in assay [11] and in assay [12] was inactive. Also, the result in assay [13], in [14], in [15], in assay [16], in [17] and in assay [18] was inactive.
For the compound `Nc1ccc(-c2ccc(N)cc2)cc1`, the result in assay [1], in assay [2], in [3], in [4], in [6] and in assay [7] was inactive. Besides, the result in assay [8], in assay [9], in assay [10], in assay [11], in [12] and in assay [13] was inactive. Also, the compound was called inactive in assay [14], in assay [15], in assay [16], in [17], in [19] and in assay [18]. Moreover, the concentration at half-maximal activity (AC50) in [5] was 33.2 µM (active).
Take `Cc1ccccc1CO[C@@H]1C[C@@]2(C(C)C)CC[C@]1(C)O2`: the result in assay [1], in assay [2], in assay [3], in [4], in assay [6] and in assay [7] was inactive. In addition, the result in assay [8], in assay [9], in [10], in [12], in assay [13] and in [14] was inactive. Besides, the result in assay [20], in assay [15], in [16], in [17], in assay [19] and in assay [18] was inactive.
